Among the data in PubChem BioAssay are composite z-score and z-score values, retold here.

In test [1] the test system is Plasmodium falciparum Sir2 (PF13_0152, Sir2A). The experiment in a line: pfSir2 binders on small-molecule microarrays, primary screen, biochemical, small-molecule microarray, 635 nm fluorescence (AID 1098).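 Note: score merges spot fluorescence intensity with its signal-to-noise ratio.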 The following applies: small-molecule microarray binding, fluorescence 635 nm; higher = more signal.
A short description of test [2]: small-molecule microarray binders of probe aDKK1, primary screen, biochemical, biotinylated probe, 635/667 nm fluorescence (AID 1099).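 Note: score merges 667nm spot fluorescence with signal to noise across triplicate slides.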 The following applies: higher = more signal.
Test [3] can be described thus: small-molecule microarray binders of probe aCHRDL2, primary screen, biochemical, biotinylated probe, 635/667 nm fluorescence (AID 1100). The following applies: higher = more signal.
Test [4] is described as follows: splicing luciferase reporter signal modulators, primary screen, spliceosome inhibition project, cell-based, HEK293, splice +/- reporter (AID 1101).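 Note: HEK293 cells carrying a splicing-competent luciferase reporter gene; test concentration not given here.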 The following applies: luminescence, 24 h, higher = more signal, called active from +8 up or from −8 down. In general terms: In a reporter assay the amount or activity of a reporter protein is the signal.
The target in test [5] is Fibroblast growth factor 10 (Homo sapiens) (UniProt O15520). The experiment in a line: FGF10 binders on small-molecule microarrays, primary screen, biochemical, small-molecule microarray, 635 nm fluorescence (AID 1102). The following applies: FGF10 binding, fluorescence 635 nm, higher = more signal.
For test [6], the system named is glycogen synthase kinase-3 (GSK3A per assay name; protocol says GSK3B). Put plainly: GSK3 binders on small-molecule microarrays, primary screen, biochemical, small-molecule microarray, 635 nm fluorescence, GSK3A (AID 1103). Note: the record names both GSK3A and GSK3B. The following applies: small-molecule microarray binding, fluorescence 635 nm; higher = more signal.
The target of test [7] is Epidermal growth factor receptor (Homo sapiens) (UniProt P00533). The experiment in a line: EGFR binders on small-molecule microarrays, primary screen, biochemical, small-molecule microarray, 635 nm fluorescence (AID 1104).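 Note: score merges 667 nm emission intensity with spot signal to noise over triplicate slides.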 The following applies: EGFR binding, higher = more signal.
Test [8] has as its target Follistatin-related protein 3 (Homo sapiens) (UniProt O95633). Put plainly: FSTL3 binders on small-molecule microarrays, primary screen, biochemical, small-molecule microarray, 635 nm fluorescence (AID 1105).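 Note: score merges emission near 667 nm and signal to noise per printed spot across three slides.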 The following applies: FSTL3 binding, higher = more signal.
The target of test [9] is Dickkopf-related protein 1 (Homo sapiens) (UniProt O94907). Put plainly: DKK1 binders on small-molecule microarrays, primary screen, biochemical, small-molecule microarray, 635 nm fluorescence scan (AID 1106).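 Note: score merges emission near 667 nm with signal to noise over three replicate slides.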 The following applies: DKK1 binding, higher = more signal.
Test [10] concerns Inhibin beta A chain (activin A). The experiment in a line: INHBA (activin A) binders on microarrays, primary screen, biochemical, small-molecule microarray, 635 nm fluorescence scan (AID 1107).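 Note: mouse activin A protein probed at 4.33 µg/mL on printed slides; score merges bound-protein fluorescence near 667 nm with spot signal-to-noise.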 The following applies: small-molecule microarray binding, higher = more signal.
Test [11] concerns Human papillomavirus type 1a protein E7 (residues 44-93). Put plainly: HPV1a E7 fragment binders on microarrays, primary screen, biochemical, small-molecule microarray, residues 44-93, 635 nm fluorescence (AID 1108).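 Note: E7 fragment applied at 1 µg/mL in TBST for 1 h at 4 C; score combines spot fluorescence with its signal to noise ratio.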 The following applies: small-molecule microarray binding, fluorescence 635 nm; higher = more signal.
Test [12] is described as follows: modulators of HCV replicon luciferase signal, primary screen, HCV replication inhibitor project, Huh7 cells, luciferase reporter (AID 1109).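 Note: huh7 hepatoma cells harbouring a luciferase neomycin HCV replicon reporter; luciferase luminescence as measure of HCV replicon replication; test concentration not given here.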 The following applies: 48 h, higher = more signal.
In test [13] the target is Left-right determination factor 2 (Homo sapiens) (UniProt O00292). Put plainly: LEFTY2 binders on small-molecule microarrays, primary screen, biochemical, small-molecule microarray, 635 nm fluorescence scan (AID 1110). The following applies: LEFTY2 binding, higher = more signal.
The target in test [14] is Calmodulin-1 (Homo sapiens) (UniProt P0DP23). Put plainly: CALM1 binders on microarrays, EGTA buffer, profiling panel, biochemical, small-molecule microarray, Cy5-labelled CALM1 (AID 1111).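 Note: labelled calmodulin applied in Tris saline Tween buffer holding calcium plus EGTA and DTT.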 The following applies: Cy5-CALM1 binding fluorescence, higher = more signal.
The target is the same in test [15]. The experiment in a line: calcium-bound CALM1 binders on microarrays, profiling panel, artefact control for SMM control-protein annotation, biochemical, small-molecule microarray, Cy5-labelled CALM1, plus calcium (AID 1112).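 Note: score merges spot fluorescence with signal to noise from triplicate slides.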 The following applies: Cy5-CALM1 binding fluorescence, higher = more signal.
The nature of test [16]: small-molecule microarray binders of probe aWnt5a, primary screen, biochemical, biotinylated probe, 635/667 nm fluorescence (AID 1113).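 Note: score merges 667 nm fluorescence intensity with signal-to-noise per printed feature.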 The following applies: higher = more signal.
The nature of test [17]: small-molecule microarray binders of probe aShh, primary screen, biochemical, biotinylated probe, 635/667 nm fluorescence (AID 1114).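 Note: probe is biotin-labelled aShh protein from a stem cell growth factor screen; measures binding of labelled protein to compounds printed on the slide; score merges feature fluorescence at 667 nm with signal-to-noise.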 The following applies: higher = more signal.
A short description of test [18]: small-molecule microarray binders of probe aNog, primary screen, biochemical, biotinylated probe, 635/667 nm fluorescence (AID 1115).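 Note: probe is biotinylated aNog protein used at 0.15 µg/mL for 1 h at 4 C; z-score combines 667 nm fluorescence of each spot with its signal to noise.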 The following applies: higher = more signal.
Test [19] deals with Torsin-1A-interacting protein 1 (Homo sapiens) (UniProt Q5JTV8). Put plainly: LAP1 binders from COS7 cell lysate, primary screen, small-molecule microarray, 635/667 nm fluorescence (AID 1116). The following applies: COS7-hLAP1 lysate binding, 635 nm fluorescence, higher = more signal.
In test [20] the target is Alpha-bungarotoxin (Bungarus multicinctus) (UniProt P60615). Put plainly: alpha-bungarotoxin binders on microarray, profiling panel, artefact control for SMM control protein annotation, biochemical, small-molecule microarray, Alexa647 label, 635/667 nm fluorescence (AID 1117). The following applies: alpha-BTX-A647 binding fluorescence, higher = more signal.

Activity calls are given as the source filed them.

Left-right determination factor 2 (Homo sapiens), sequence (O00292 whole entry, looked up): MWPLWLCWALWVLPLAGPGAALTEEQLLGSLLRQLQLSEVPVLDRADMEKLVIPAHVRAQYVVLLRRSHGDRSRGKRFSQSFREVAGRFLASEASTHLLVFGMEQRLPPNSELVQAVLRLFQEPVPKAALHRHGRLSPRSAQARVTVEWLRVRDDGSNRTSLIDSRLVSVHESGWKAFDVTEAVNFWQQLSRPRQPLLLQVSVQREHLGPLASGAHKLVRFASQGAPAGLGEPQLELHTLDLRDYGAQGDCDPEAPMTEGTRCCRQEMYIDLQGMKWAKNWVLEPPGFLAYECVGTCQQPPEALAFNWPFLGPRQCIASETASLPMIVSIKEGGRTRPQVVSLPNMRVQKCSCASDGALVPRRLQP
Follistatin-related protein 3 (Homo sapiens), sequence (O95633 whole entry, looked up): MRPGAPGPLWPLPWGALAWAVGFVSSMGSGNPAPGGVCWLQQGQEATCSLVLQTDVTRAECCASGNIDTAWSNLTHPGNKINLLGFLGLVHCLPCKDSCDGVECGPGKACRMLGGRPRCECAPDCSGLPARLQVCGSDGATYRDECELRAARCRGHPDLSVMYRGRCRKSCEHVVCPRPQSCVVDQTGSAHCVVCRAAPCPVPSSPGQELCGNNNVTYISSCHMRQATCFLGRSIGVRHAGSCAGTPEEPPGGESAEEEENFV
Torsin-1A-interacting protein 1 (Homo sapiens), sequence (Q5JTV8 whole entry, looked up): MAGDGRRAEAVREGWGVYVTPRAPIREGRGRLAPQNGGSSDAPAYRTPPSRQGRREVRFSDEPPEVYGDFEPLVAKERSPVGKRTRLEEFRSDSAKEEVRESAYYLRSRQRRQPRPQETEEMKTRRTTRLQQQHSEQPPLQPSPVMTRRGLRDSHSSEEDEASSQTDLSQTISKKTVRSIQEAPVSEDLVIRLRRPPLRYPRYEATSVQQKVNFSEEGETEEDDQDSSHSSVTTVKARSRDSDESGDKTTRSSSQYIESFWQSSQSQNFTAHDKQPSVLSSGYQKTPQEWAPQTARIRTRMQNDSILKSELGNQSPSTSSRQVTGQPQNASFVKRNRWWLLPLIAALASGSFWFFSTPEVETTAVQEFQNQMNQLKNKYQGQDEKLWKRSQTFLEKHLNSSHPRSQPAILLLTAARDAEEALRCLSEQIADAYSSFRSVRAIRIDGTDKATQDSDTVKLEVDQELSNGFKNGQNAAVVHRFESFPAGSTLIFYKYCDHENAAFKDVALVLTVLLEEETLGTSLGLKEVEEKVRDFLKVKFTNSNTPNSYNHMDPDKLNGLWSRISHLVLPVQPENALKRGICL
Epidermal growth factor receptor (Homo sapiens), sequence (P00533 whole entry, looked up): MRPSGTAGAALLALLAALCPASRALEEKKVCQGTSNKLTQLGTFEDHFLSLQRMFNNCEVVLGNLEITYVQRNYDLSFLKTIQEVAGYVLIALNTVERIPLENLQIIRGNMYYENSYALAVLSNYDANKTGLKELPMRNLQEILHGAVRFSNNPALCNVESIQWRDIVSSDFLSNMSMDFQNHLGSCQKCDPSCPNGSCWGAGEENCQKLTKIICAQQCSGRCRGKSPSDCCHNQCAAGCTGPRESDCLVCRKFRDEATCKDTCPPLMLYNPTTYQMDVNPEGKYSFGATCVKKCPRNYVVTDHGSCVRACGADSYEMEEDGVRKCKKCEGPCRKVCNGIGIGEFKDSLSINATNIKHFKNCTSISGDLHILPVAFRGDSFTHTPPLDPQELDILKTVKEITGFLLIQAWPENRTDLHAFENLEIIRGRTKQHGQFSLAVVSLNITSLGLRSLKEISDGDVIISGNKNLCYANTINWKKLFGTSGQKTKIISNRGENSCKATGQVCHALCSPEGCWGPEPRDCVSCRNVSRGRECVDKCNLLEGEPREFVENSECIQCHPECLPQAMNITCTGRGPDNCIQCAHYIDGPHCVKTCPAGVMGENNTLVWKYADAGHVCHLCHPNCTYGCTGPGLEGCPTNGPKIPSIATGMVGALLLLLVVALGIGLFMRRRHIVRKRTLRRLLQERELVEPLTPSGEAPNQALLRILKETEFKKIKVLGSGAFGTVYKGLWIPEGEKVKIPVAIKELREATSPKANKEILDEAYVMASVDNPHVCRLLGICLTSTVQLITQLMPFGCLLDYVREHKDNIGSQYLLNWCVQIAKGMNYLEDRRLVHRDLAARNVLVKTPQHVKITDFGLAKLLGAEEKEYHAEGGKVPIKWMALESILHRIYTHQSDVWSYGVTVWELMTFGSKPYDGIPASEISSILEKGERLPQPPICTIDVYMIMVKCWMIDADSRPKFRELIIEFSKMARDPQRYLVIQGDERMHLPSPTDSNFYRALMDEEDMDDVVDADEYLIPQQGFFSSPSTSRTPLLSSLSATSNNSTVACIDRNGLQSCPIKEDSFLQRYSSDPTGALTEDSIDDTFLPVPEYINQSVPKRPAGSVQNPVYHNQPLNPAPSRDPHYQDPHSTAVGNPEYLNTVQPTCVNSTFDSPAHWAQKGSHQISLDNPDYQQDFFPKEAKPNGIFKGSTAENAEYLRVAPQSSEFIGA
Alpha-bungarotoxin (Bungarus multicinctus), sequence (P60615 whole entry, looked up): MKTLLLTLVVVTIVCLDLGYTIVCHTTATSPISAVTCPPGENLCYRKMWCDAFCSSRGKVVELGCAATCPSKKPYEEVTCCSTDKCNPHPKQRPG
Dickkopf-related protein 1 (Homo sapiens), sequence (O94907 whole entry, looked up): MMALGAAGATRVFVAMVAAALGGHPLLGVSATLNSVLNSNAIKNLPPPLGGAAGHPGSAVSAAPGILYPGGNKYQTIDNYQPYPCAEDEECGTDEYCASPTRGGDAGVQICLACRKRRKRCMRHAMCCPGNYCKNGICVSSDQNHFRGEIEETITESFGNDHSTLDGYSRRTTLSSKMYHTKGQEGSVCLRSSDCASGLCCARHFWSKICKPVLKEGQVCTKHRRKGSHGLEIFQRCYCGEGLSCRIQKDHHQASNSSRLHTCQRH
Fibroblast growth factor 10 (Homo sapiens), sequence (O15520 whole entry, looked up): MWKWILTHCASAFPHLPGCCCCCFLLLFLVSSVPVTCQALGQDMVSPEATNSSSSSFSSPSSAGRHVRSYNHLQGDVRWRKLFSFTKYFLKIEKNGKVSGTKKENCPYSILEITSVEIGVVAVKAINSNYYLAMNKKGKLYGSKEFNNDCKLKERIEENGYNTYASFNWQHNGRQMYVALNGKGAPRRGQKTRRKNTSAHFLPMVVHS

In the case of `CC(=O)NCCCC[C@@H]1NC(=O)[C@H]2C[C@@H](C(=O)NCCCCCNC(=O)CS)[C@@H](c3ccc(O)cc3)N2C1=O`, the composite z-score in test [1] is 0.273; in test [2], 0.143; in test [3], 0.762; in test [5] it was 0.157; in [6], -0.252; in [7] it was -0.578. The composite z-score in test [8] is -0.84; in test [9], -0.186; in test [10], -0.0107; in test [11] it was 0.46; in test [13] it was -0.574; in [14], 0.362. Also, the composite z-score is 0.438 in test [15]; -0.0919 in test [16]; -0.0035 in [17]; -0.196 in test [18]; 0.177 in test [19]; 0.117 in test [20]. In addition, the z-score in test [4] was -0.372 (inactive); in test [12], -0.0987.
Take `C=CCC(OC(C)=O)[C@@H]1[C@@H](N(Cc2ccc(-c3cccc(C(F)(F)F)c3)o2)C(=O)c2cccc3ccccc23)c2cc(OCCCO)ccc2N1C(=O)Cc1ccc2ccccc2c1` (stereo not given in full): the composite z-score in test [1] was 0.25; in test [2], 0.102; in test [3], 0.291; in test [5] it was 0.0246; in [6], -1.07; in test [7] it was -0.352. For the same molecule, the composite z-score in test [8] was 0.117; in test [9] it was -0.282; in test [10], 0.95; in test [11], -0.168; in test [13] it was -0.648; in test [14] it was 0.0134. In addition, the composite z-score in [15] is 0.242; in test [16], -0.0597; in test [17], 0.123; in [18], -0.398; in test [19] it was 0.0212; in test [20], 0.794. In addition, the z-score in test [4] is -0.896 (inactive); in test [12], 0.395.
With `NCCCCCNC(=O)[C@H]1C[C@H]2C(=O)N3CCC[C@H]3C(=O)N2[C@H]1c1ccc(O)cc1`, the composite z-score in [1] was 0.94; in test [2], 1.63; in test [3], 0.684; in [5], 1.01; in [6], 1.28; in [7], 0.781. The composite z-score in test [8] was 1.34; in test [9] it was 1.24; in [10], 1.12; in test [11] it was 1.39; in test [13], 0.84; in test [14], 1.99. Moreover, the composite z-score in [15] came out at 1.13; in test [16], 0.212; in test [17] it was 0.264; in test [18], 1.19; in test [19], 1.07; in test [20] it was 1.1. Moreover, the figures for the z-score in test [4] and in test [12] were -0.391 (inactive) and -0.0865, respectively.
`C=CCC(OC(C)=O)[C@@H]1[C@@H](N(Cc2cc3ccccc3o2)C(=O)Cc2ccc(OC)cc2)c2cc(OCCCO)ccc2N1C(=O)c1ccc2ccccc2c1` (stereo not given in full): the composite z-score is 1.02 in [1]; -0.172 in test [2]; 0.395 in test [3]; -0.0205 in [5]; -0.683 in test [6]; -0.536 in [7]. In addition, the composite z-score in test [8] was -0.0573; in test [9] it was -0.306; in test [10], 1.16; in test [11] it was 0.0806; in test [13] it was -0.0999; in [14] it was -0.428. The composite z-score in test [15] was 0.174; in test [16], -0.0754; in test [17] it was 0.0062; in [18] it was -0.125; in [19] it was 0.0296; in test [20], -0.396. In addition, the z-score in test [4] was -0.564 (inactive); in [12] it was -0.359.
Regarding `O=C1C2C=CC(C(O)c3ccc4c(c3)OCO4)N(Nc3ccc([N+](=O)[O-])cc3)C2C(=O)N1c1ccccc1` (stereo not given), the composite z-score in test [1] is 1.73; in [2] it was -0.0669; in test [3], -0.162; in [5] it was 0.67; in test [6] it was 0.675; in test [7], 0.342. Besides, the composite z-score in test [8] was 0.381; in [9] it was 0.207; in test [10], 0.278; in [11], 1.12; in [13] it was 0.219; in [14] it was -0.182. Besides, the composite z-score in test [15] was -0.429; in test [16], -0.0445; in test [17], -0.0968; in [18] it was -0.418; in test [19], -0.181; in test [20], 0.177. The z-score in [4] is -0.0322 (inactive); in [12], -0.133.
